# Shown is part of a subset that was picked to be rich in the strongest signals.
# Assays:
# Assay in all cases: glycan array binding signal (z-score within array); higher = stronger binding
# Details in all cases: glycan notation: IUPAC condensed, linker removed
# [1] = target: Fuc(a1-2)Gal(b1-3)GalNAc(b1-3)Gal
# Outline: (§1)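 Columns mapping to the same glycan were averaged after glycan names were converted to IUPAC-condensed notation. The data come from 3228 arrays in the Consortium for Functional Glycomics database, limited to those with an available protein sequence. Binding is reported as a within-array Z-score averaged across arrays of one protein sequence and across linkers.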
# [2] = target: Fuc(a1-2)Gal(b1-4)GlcNAc(b1-3)Gal(b1-4)GlcNAc(b1-3)Gal(b1-4)GlcNAc
# Outline: as §1
# Fuc(a1-2)Gal6S(b1-4)Glc = target: Fuc(a1-2)Gal6S(b1-4)Glc
# Outline: as §1
# [3] = target: Fuc(a1-2)[Gal(a1-3)]Gal(b1-4)GlcNAc
# Outline: as §1
# Fuc(a1-3)GlcNAc = target: Fuc(a1-3)GlcNAc
# Outline: as §1
# [4] = target: Fuc(a1-3)[Gal(b1-4)]GlcNAc6S
# Outline: as §1
# [5] = target: Gal(a1-3)Gal(b1-4)[Fuc(a1-3)]GlcNAc
# Outline: as §1
# Gal(b1-3)Gal = target: Gal(b1-3)Gal
# Outline: as §1
# [6] = target: Gal(b1-3)[Fuc(a1-4)]GlcNAc(b1-3)Gal(b1-4)[Fuc(a1-3)]GlcNAc
# Outline: as §1
# [7] = target: Gal(b1-3)[GlcNAc(b1-6)]GalNAc
# Outline: as §1
# [8] = target: Gal(b1-4)GlcNAc(b1-3)Gal(b1-4)Glc
# Outline: as §1
# [9] = target: Gal(b1-4)GlcNAc(b1-3)Gal(b1-4)[Fuc(a1-3)]GlcNAc(b1-3)Gal(b1-4)[Fuc(a1-3)]GlcNAc
# Outline: as §1
# [10] = target: Gal(b1-4)GlcNAc(b1-3)[GlcNAc(b1-6)]Gal(b1-4)GlcNAc
# Outline: as §1
# Gal3S(b1-4)Glc = target: Gal3S(b1-4)Glc
# Outline: as §1
# GalNAc(b1-3)Gal = target: GalNAc(b1-3)Gal
# Outline: as §1
# GalNAc(b1-4)GlcNAc = target: GalNAc(b1-4)GlcNAc
# Outline: as §1
# Kdn(a2-3)Gal(b1-3)GlcNAc = target: Kdn(a2-3)Gal(b1-3)GlcNAc
# Outline: as §1
# [11] = target: Man(a1-3)[Man(a1-6)]Man(a1-6)[Man(a1-2)Man(a1-3)]Man(b1-4)GlcNAc(b1-4)GlcNAc
# Outline: as §1
# [12] = target: Neu5Ac(a2-3)Gal(b1-3)GlcNAc6S
# Outline: as §1
# [13] = target: Neu5Ac(a2-3)Gal(b1-3)[Fuc(a1-4)]GlcNAc
# Outline: as §1
# [14] = target: Neu5Ac(a2-3)Gal(b1-4)GlcNAc(b1-3)Gal(b1-3)GlcNAc
# Outline: as §1
# [15] = target: Neu5Ac(a2-3)Gal6S(b1-4)[Fuc(a1-3)]GlcNAc
# Outline: as §1
# Neu5Ac(a2-3)GalNAc = target: Neu5Ac(a2-3)GalNAc
# Outline: as §1
# [16] = target: Neu5Ac(a2-6)Gal(b1-4)GlcNAc(b1-2)Man(a1-6)[Gal(b1-4)GlcNAc(b1-2)Man(a1-3)]Man(b1-4)GlcNAc(b1-4)GlcNAc
# Outline: as §1
# [17] = target: Neu5Ac(a2-6)Gal(b1-4)GlcNAc(b1-3)Gal(b1-4)[Fuc(a1-3)]GlcNAc(b1-3)Gal(b1-4)[Fuc(a1-3)]GlcNAc
# Outline: as §1
# [18] = target: Neu5Ac(a2-8)Neu5Ac(a2-8)Neu5Ac
# Outline: as §1
binder,measurement,setting,value
"Angptl4 (Homo sapiens), Q9BY76 (protein) MSGAPTAGAALMLCAATAVLLSAQGGPVQSKSPRFASWDEMNVLAHGLLQLGQGLREHAERTRSQLSALERRLSACGSACQGTEGSTDLPLAPESRVDPEVLHSLQTQLKAQNSRIQQLFHKVAQQQRHLEKQHLRIQHLQSQFGLLDHKHLDHEVAKPARRKRLPEMAQPVDPAHNVSRLHRLPRDCQELFQVGERQSGLFEIQPQGSPPFLVNCKMTSDGGWTVIQRRHDGSVDFNRPWEAYKAGFGDPHGEFWLGLEKVHSITGDRNSRLAVQLRDWDGNAELLQFSVHLGGEDTAYSLQLTAPVAGQLGATTVPPSGLSVPFSTWDQDHDLRRDKNCAKSLSGGWWFGTCSHSNLNGQYFRSIPQQRQKLKKGIFWKTWRGRYYPLQATTMLIQPMAAEAAS",glycan array binding signal (z-score),[1],5.26
same,glycan array binding signal (z-score),[2],0.616
same,glycan array binding signal (z-score),Fuc(a1-2)Gal6S(b1-4)Glc,-0.253
same,glycan array binding signal (z-score),[3],0.087
same,glycan array binding signal (z-score),Fuc(a1-3)GlcNAc,-0.446
same,glycan array binding signal (z-score),[4],-0.527
same,glycan array binding signal (z-score),[5],-0.522
same,glycan array binding signal (z-score),Gal(b1-3)Gal,0.531
same,glycan array binding signal (z-score),[6],-0.192
same,glycan array binding signal (z-score),[7],-0.215
same,glycan array binding signal (z-score),[8],-0.407
same,glycan array binding signal (z-score),[9],3.98
same,glycan array binding signal (z-score),[10],-0.27
same,glycan array binding signal (z-score),Gal3S(b1-4)Glc,-0.052
same,glycan array binding signal (z-score),GalNAc(b1-3)Gal,-0.523
same,glycan array binding signal (z-score),GalNAc(b1-4)GlcNAc,-0.398
same,glycan array binding signal (z-score),Kdn(a2-3)Gal(b1-3)GlcNAc,0.691
same,glycan array binding signal (z-score),[11],5.32
same,glycan array binding signal (z-score),[12],7.07
same,glycan array binding signal (z-score),[13],-0.272
same,glycan array binding signal (z-score),[14],-0.262
same,glycan array binding signal (z-score),[15],-0.53
same,glycan array binding signal (z-score),Neu5Ac(a2-3)GalNAc,-0.954
same,glycan array binding signal (z-score),[16],4.1
same,glycan array binding signal (z-score),[17],0.162
same,glycan array binding signal (z-score),[18],-0.016
